The source made the active and inactive calls. How the source made its calls: active means hit-call score of the fitted dose curve at least 0.9, where 1 is the maximum; inactive means score below 0.9.

A word on the AC50: it is the midpoint of the concentration-response curve, whichever way the signal moves.

The first test in a line: BSK_3C_VCAM1: BioMAP Diversity Plus: 3C Assay for Vascular cell adhesion molecule 1 (VCAM1) Biomarker Activity (AID 2282999). The settings on record: BioMAP 3C HUVEC, VCAM1 ELISA, cytokine-stimulated; actives raise or lower the signal. In short, it runs like this: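 HUVEC primary cells, 24 h compound exposure; VCAM-1 by ELISA; gain/loss of signal fitted bidirectionally vs DMSO baseline.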
Background: In an ELISA, binding on a coated surface is turned into a signal by an enzyme label.
With `O=C1CCCO1`, the result was inactive.
The same measure, in the same setting: to `N#CC(Br)(Br)C(N)=O` belongs “inactive”.
Same read-out and setting: the same measure for `CC(C)(C)OOC(C)(C)CCC(C)(C)OOC(C)(C)C`: “inactive”; for `CC(O)CCO` (stereo unspecified): “inactive”.
Same read-out and setting: to `Cc1ccc([N+](=O)[O-])cc1` belongs “inactive”.
Turning to `C1=Cc2cccc3cccc1c23`, the result was inactive.
Still for that read-out and setting: to `CCCCC(CC)COC(=O)c1ccc(C(=O)OCC(CC)CCCC)c(C(=O)OCC(CC)CCCC)c1` (stereo unspecified) belongs “inactive”; to `COC(=O)Nc1nc2ccccc2[nH]1`, “inactive”.
For `Cc1ccc(N)c(N)c1`, the AC50 is 5.57 µM (active).
For `Clc1ccc(Cl)c(Cl)c1`, the outcome was inactive.
Still for that read-out and setting: the same measure for `CC(C)(C)OOC(=O)c1ccccc1`: “inactive”; for `CCN(CC)CCO`: “inactive”.
Turning to `C[N+](C)(C)CC1CO1` (stereo unspecified), the outcome was inactive.
Still for that read-out and setting: to `OCCOCCO` belongs “inactive”.
On the same count and under the same terms, the same measure for `OCCCBr`: “inactive”; for `[O-][Cl+]O`: “inactive”; for `Nc1cc(Cl)cc(C(=O)O)c1Cl`: “inactive”.
`COc1cc(C=O)cc2c1[C@H](COC(N)=O)[C@]1(OC(C)=O)ON2C[C@H]2[C@@H]1N2C(C)=O`: the AC50 is 22.1 µM (active).
Regarding `COC(=O)c1ccccc1N`, the result was inactive.
On the same count and under the same terms, the same measure for `O=Cc1ccco1`: “inactive”; for `Cc1ccc(N)cc1`: “inactive”.
Turning to `ClC1=C(Cl)[C@]2(Cl)[C@H]3[C@H]([C@@H]4C=C[C@H]3C4)[C@@]1(Cl)C2(Cl)Cl`, the concentration at half-maximal activity (AC50) was 28.7 µM (active).
Turning to `CCN(CC)N=O`, the outcome was inactive.
Still for that read-out and setting: to `Cc1ccc(N=C=O)cc1N=C=O` belongs “inactive”; to `c1ccc2c(c1)-c1cccc3cccc-2c13`, “inactive”; to `CCOc1cccc(C2(N3CCN(c4ccccc4)CC3)CCC(C)CC2)c1` (stereo unspecified), “inactive”.
With `CS(=O)(=O)NC(=O)c1cc(Oc2ccc(C(F)(F)F)cc2Cl)ccc1[N+](=O)[O-]`, the result was inactive.
The same measure, in the same setting: the same measure for `CCC12COCN1COC2`: “inactive”.

The next test is described as follows: BSK_4H_Eotaxin3: BioMAP Diversity Plus: 4H Assay for Eotaxin 3 Biomarker Activity (AID 2283000).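 On outcome: CCL26 protein level quantified by ELISA in parallel with SRB cytotoxicity check.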 The settings on record: primary human endothelial cells (HUVEC); actives raise or lower the signal. The method, boiled down:
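Human umbilical vein endothelial cells (BSK_4H system) dosed with test chemical; Eotaxin-3 (CCL26) measured by ELISA 24 h after dosing. Bidirectional curve fitting relative to DMSO negative control as baseline.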
As to `O=C1CCCO1`, the result was inactive.
Same read-out and setting: to `N#CC(Br)(Br)C(N)=O` belongs “inactive”; to `CC(C)(C)OOC(C)(C)CCC(C)(C)OOC(C)(C)C`, “inactive”; to `CC(O)CCO` (stereo unspecified), “inactive”.
Regarding `Cc1ccc([N+](=O)[O-])cc1`, the result was inactive.
In the case of `C1=Cc2cccc3cccc1c23`, the result was inactive.
The same measure, in the same setting: the same measure for `CCCCC(CC)COC(=O)c1ccc(C(=O)OCC(CC)CCCC)c(C(=O)OCC(CC)CCCC)c1` (stereo unspecified): “inactive”.
Take `COC(=O)Nc1nc2ccccc2[nH]1`: the AC50 is 20 µM (active).
Consider `Cc1ccc(N)c(N)c1`, for which the result was inactive.
Same read-out and setting: the same measure for `Clc1ccc(Cl)c(Cl)c1`: “inactive”.
On the same count and under the same terms, the same measure for `CC(C)(C)OOC(=O)c1ccccc1`: “inactive”.
The same measure, in the same setting: to `CCN(CC)CCO` belongs “inactive”; to `C[N+](C)(C)CC1CO1` (stereo unspecified), “inactive”.
In the case of `OCCOCCO`, the result was inactive.
Turning to `OCCCBr`, the result was inactive.
Same read-out and setting: the same measure for `[O-][Cl+]O`: “inactive”; for `Nc1cc(Cl)cc(C(=O)O)c1Cl`: “inactive”.
As to `COc1cc(C=O)cc2c1[C@H](COC(N)=O)[C@]1(OC(C)=O)ON2C[C@H]2[C@@H]1N2C(C)=O`, the half-maximal activity concentration (AC50) is 6.01 µM (active).
On to `COC(=O)c1ccccc1N`, for which the outcome was inactive.
Same read-out and setting: to `O=Cc1ccco1` belongs “inactive”; to `Cc1ccc(N)cc1`, “inactive”.
With `ClC1=C(Cl)[C@]2(Cl)[C@H]3[C@H]([C@@H]4C=C[C@H]3C4)[C@@]1(Cl)C2(Cl)Cl`, the concentration at half-maximal activity (AC50) is 34.1 µM (active).
For `CCN(CC)N=O`, the outcome was inactive.
Same read-out and setting: the same measure for `Cc1ccc(N=C=O)cc1N=C=O`: “inactive”.
Still for that read-out and setting: to `c1ccc2c(c1)-c1cccc3cccc-2c13` belongs “inactive”.
`CCOc1cccc(C2(N3CCN(c4ccccc4)CC3)CCC(C)CC2)c1` (stereo unspecified): the result was inactive.
Consider `CS(=O)(=O)NC(=O)c1cc(Oc2ccc(C(F)(F)F)cc2Cl)ccc1[N+](=O)[O-]`, for which the outcome was inactive.
On the same count and under the same terms, to `CCC12COCN1COC2` belongs “inactive”.
